This excerpt belongs to a sample that is enriched for hits.
GIRK2 activator: Activators of human GIRK2-containing channels; HEK293 GIRK2/NPY4 cells, thallium flux fluorescence; activation (% efficacy), % for hits at 37.5 µM; AID 1259324; P48051; 34,000 tested, under 10 active;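 active = primary screen hit, no activity in plain HEK293 cells, and in GIRK2-only cells above 5% efficacy rising with concentration; inactive = the rest, including fluorescent compounds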;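 note: efficacy is normalized control-subtracted fluorescence 15 s after thallium addition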
AMPAR-TARP mod: modulates AMPAR-stargazin complexes | calls only at 30 µM | AID 1259245 | HEK293 GluA2+stargazin, membrane potential dye (FDSS), glutamate EC50; hits were called plate by plate, in both directions | actives 3.5% (n = 40,000) | O88602+P19491;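 active = any of four per-well response measures lying three or more SD from its plate-wide compound average, in either direction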
Numbers without * were called inactive; i = inactive; . = no result shown; + = active, no number.

SMILES	GIRK2 activator	AMPAR-TARP mod
COc1ccc(NC2(C#N)CCCCC2)cc1	i	+
CS(=O)(=O)c1ccc(CC(=O)Nc2ccc(Cl)cc2C(=O)c2ccccc2Cl)cc1	.	+
CCC(C)OC(=O)c1c(N)n(CCCOC)c2nc3ccccc3nc12 (stereo unspecified)	i	i
O=C(Oc1cccc2cccnc12)c1ccc(Cl)c(S(=O)(=O)N2CCCCCC2)c1	.	i
O=C(NCC1CCN(C(=O)Oc2ccccc2)CC1)NC(c1ccccc1)c1ccccc1	i	i
c1ccn2cc(CN3CCNCC3)nc2c1	i	i
NCC(O)c1ccc2c(c1)CCO2 (stereo unspecified)	i	i
COc1ccc(/C=C2\Oc3cc(OC(=O)N(C)C)ccc3C2=O)cc1OC	.	+
CCS(=O)(=O)c1ccc(CC(=O)Nc2ccc(Cl)cc2C(=O)c2ccccc2)cc1	.	i

From PubChem BioAssay
